Laboratory results published in the supplement of paper PMC10941209.
Unmarked numbers belong to inactive results.

System: Toxoplasma gondii RH 2F1 tachyzoites (intracellular in HFF)
Assay: parasite survival relative to DMSO control; higher = less antiparasitic activity, active = 20 or less
Conditions: 1 µM; 72 h
Description: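 Primary single-dose screen of the MMV Pandemic Response Box at 1 uM against T. gondii RH-2F1 (beta-galactosidase) tachyzoites in HFF cells, 72 h at 37 C. Parasite growth read by CPRG absorbance at 570 nm and normalised to DMSO-treated infected controls (% survival); pyrimethamine was the reference drug. The paper calls at least 80% inhibition a hit.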

In order of rising parasite survival:
1. O=C(/C=C/n1cnc(-c2cc(C(F)(F)F)cc(C(F)(F)F)c2)n1)NNc1cnccn1  20.8%
2. CCC(C)NCC(O)Cn1c2ccc(Cl)cc2c2cc(Cl)ccc21 (stereo not given)  26.8%
3. O=S(=O)(NCB(O)O)c1ccc(-c2nnn[nH]2)cc1C(F)(F)F  34.1%
4. Fc1ccc(-c2nc(-c3c[nH]c4ccc(Br)cc34)[nH]c2-c2ccc(F)cc2)cc1  36.6%
5. NC(=O)[C@@H]1CC[C@@H]2CN1C(=O)N2OS(=O)(=O)O  39%
6. CC1(C)Cc2c(C#N)c(SCCc3ccccc3)nc(N3CCOCC3)c2CO1  39.6%
7. O=C(O)c1ccccc1Sc1ncnc2sc3c(c12)CCC3  44.2%
8. COc1ccc(NS(=O)(=O)c2ccc(Cl)s2)cn1  45.1%
9. CC(=O)O[C@H]1C[C@@]2(C)[C@@H](C[C@@H](O)[C@H]3[C@@]4(C)CC[C@@H](O)[C@@H](C)[C@@H]4CC[C@@]32C)/C1=C(\CCC=C(C)C)C(=O)O  48.4%
10. CC(C)(C)NC(=O)N[C@H](C(=O)N1C[C@H]2[C@@H]([C@H]1C(=O)NC(CC1CCC1)C(=O)C(N)=O)C2(C)C)C(C)(C)C (stereo not given in full)  48.5%
11. Cc1ccn2c(C(=O)NCc3ccccc3)c(C)nc2c1  49.6%
12. CONC(=N)c1ccc(-c2ccc(-c3ccc(C(=N)NOC)cc3)o2)cc1  49.7%
13. CC(C)(C)c1cccc(-c2nc3cc(C(=N)N)ccc3[nH]2)c1O  50.5%
14. CCOc1ccc(/C=N/NC(=O)C2CC2c2ccc(C(C)(C)C)cc2)cc1OCC (stereo not given)  51.6%
15. CC(=O)Nc1cc(NS(=O)(=O)c2ccc(Cl)cc2)cc2c(Cl)[nH]nc12  52%
16. Cc1ncc([N+](=O)[O-])n1CC(O)CN1CCOCC1 (stereo not given)  52.5%
17. NC[C@H]1OB(O)c2c(OCCCO)cccc21  54.2%
18. CS(=O)(=O)c1ccc(Oc2ccc(Cl)cc2)cc1  54.5%
19. Oc1cc(-c2cccc3ccccc23)[nH]n1  55.1%
20. CCc1cc(CCCOc2c(C)cc(-c3noc(C(F)(F)F)n3)cc2C)on1  55.4%
21. C[C@H]1CC[C@@]2(O)C(C)(C)[C@@H]3CC[C@@]2(C)[C@H]1C3  55.5%
22. COC1CC2CCC(C)C(O)(O2)C(=O)C(=O)N2CCCCC2C(=O)OC(C(C)CC2CCC(OCCO)C(OC)C2)CC(=O)C(C)/C=C(\C)C(O)C(OC)C(=O)C(C)CC(C)/C=C/C=C/C=C/1C (stereo not given)  56.8%
23. O=S(=O)(Nc1ccc(-n2cccc2)cc1)c1ccc(Cl)c(Cl)c1  58.1%
24. COC(=O)Nc1nc2cc([S+]([O-])c3ccccc3)ccc2[nH]1 (stereo not given)  59.2%
25. O=c1[nH]c(=O)n(Cc2cccc(Oc3ccccc3)c2)cc1Nc1ccccc1  60.3%
26. CCOc1ccc(C(=O)NCCc2ccccc2)cc1  60.8%
27. Cc1ccc(NC(=O)c2ccc(CN3CCN(C)CC3)cc2)cc1Nc1nccc(-c2cccnc2)n1  61%
28. O=C(Nc1nnc(-c2ccc(Cl)cc2)o1)c1nc2ccccc2s1  62.5%
29. O=C(NCCN1CCCCC1)c1cccc(C(F)(F)F)c1  67.5%
30. O=C(CCCC(F)(F)F)N1CCC(c2nc(-c3nccs3)no2)CC1  68%
31. CNC(=O)C1O[C@@H](n2cnc3c(NCc4cccc(I)c4)nc(Cl)nc32)[C@H](O)[C@@H]1O (stereo not given in full)  68.3%
32. CCN(CC)CCCC(C)Nc1ccnc2cc(Cl)ccc12 (stereo not given)  70.6%
33. COc1ccc(C2=CC(c3c(F)cccc3Cl)n3ncnc3N2)cc1 (stereo not given)  71.5%
34. Cc1nc(N(C)C(=O)Cc2ccc(-c3ccccn3)cc2)sc1S(N)(=O)=O  72.8%
35. [N-]=[N+]=N[C@H]1C[C@H](n2ccc(=O)[nH]c2=O)O[C@@H]1CO  73.1%
36. CC(C)c1cc2c(cc1S(=O)(=O)O)[C@@]1(C)CCC[C@@](C)(C(=O)O)[C@@H]1CC2  74.6%
37. C[C@H](Cn1cnc2c(N)ncnc21)OCP(=O)(O)O  76.3%
38. Cc1nc2ccc(Cl)cc2c(-c2ccccc2)c1CC(=O)O  79.3%
39. NCc1ccc(S(N)(=O)=O)cc1  84.2%

With Cn1cc(NC(=O)c2cc(NC(=O)c3ccc(/C=C/c4cnc5ccccc5c4)cc3)cn2C)cc1C(=O)NCCN1CCOCC1 the parasite survival was 12.8% (active).
